Most compounds without a hit are left out; they make up all but 2.7% or so of the library.
HIV Env fusion – inhibitors of HIV Env-mediated cell fusion | HeLa-JRFL Env/CEM21 cell fusion, luciferase | inhibition, % at 12.3 µM | 360,000 compounds, 1.1% hits;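 active = mean replicate inhibition score of at least 50 and every replicate individually at or above 50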
INS-1E GSIS act – GLuc luminescence reporter in INS-1E cells, primary screen for activators of glucose-dependent secretion of insulin; INS-1E GLuc reporter insulin secretion, 2-3 h; activation, % at 16.6 µM; 370,000 compounds, 0.61% hits; AID 743287;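 active = lowest replicate activation of at least 40%, so every replicate reaches that level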
MITF TRPM1 HTS – MITF TRPM1 promoter activation in melanoma cells. SK-MEL-5 TRPM1-promoter luciferase, 24 h; % of positive control, neutral wells = 0. activation, % at 12.5 µM. 300,000 compounds, 0.75% hits. AID 588334;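 active = mean activation of at least 80% with every replicate also reaching 80%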
Wnt bcat act – activates Wnt/beta-catenin signaling in a reporter cell assay; 300,000 compounds, 1.2% hits; activator, plate reader; activation, % at 9.35 µM; in the data active = activation above about 30%, passing the limit was not always enough
F508del corr – correctors of CFTR F508del function in bronchial epithelial cells; CFBE cells, YFP halide quenching; stimulated with forskolin plus potentiator P3; % fluorescence drop versus neutral controls; 350,000 compounds, 0.36% hits; AID 720511; activity (quench increase), % at 7.58 µM;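 active = mean added fluorescence quench of at least 8% versus neutral control, with both replicates also reaching 8%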;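 also: cells transiently co-express mutant CFTR-F508del with the halide-sensitive YFP; corrector assay measuring rescue of mutant channel to the surface after 24 h compound exposure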
A number is an active result; - = inactive; ? = inconclusive; . = no result given; [ ] = another dose, or the depositor's remark.

SMILES | HIV Env fusion | INS-1E GSIS act | MITF TRPM1 HTS | Wnt bcat act | F508del corr
CCOC(=O)c1c(NC(=O)c2ccoc2C)sc(C(=O)N(C)C)c1C | . | 47 | - | . | .
Cc1ccc(S(=O)(=O)N(C)C[C@@H]2OCCCC[C@@H](C)Oc3ccc(NS(=O)(=O)c4ccc(Cl)cc4)cc3C(=O)N([C@@H](C)CO)C[C@@H]2C)cc1 | - | - | . | . | 8.6
COc1ccc(NC(=O)Nc2ccc3c(c2)C(=O)N([C@@H](C)CO)C[C@H](C)[C@H](CN(C)S(=O)(=O)c2ccc(C)cc2)O3)cc1 | 78.5[16.7 µM] | - | . | . | -
Cc1ccc(CSCCNC(=O)c2ccc(N(C)S(=O)(=O)c3ccccc3)cc2)cc1 | . | . | - | . | .
CCCc1cc(N2CCCC(C(=O)NCc3ccc4c(c3)OCO4)C2)n2ncnc2n1 (stereo not drawn) | . | 54 | - | - | -
C[C@@H]1CN([C@@H](C)CO)C(=O)Cc2cc(NC(=O)Nc3ccc(C(F)(F)F)cc3)ccc2O[C@H]1CN(C)C(=O)Nc1ccccc1 | - | - | . | . | 9.3
Cc1cccc(-c2ccc([C@H]3[C@@H](CO)N4C(=O)CN(C(=O)c5cccnc5)C[C@@H]34)cc2)c1 | . | - | . | . | -
COc1ccccc1-c1ccc2c(c1)O[C@H](CN(C)CC1CC1)[C@H](C)CN([C@@H](C)CO)S2(=O)=O | - | - | . | . | -
Cc1ccsc1-c1nc(-c2ccccc2)c(-c2ccccc2)[nH]1 | - | . | . | 53.1 | .
Cc1cc(NC(=O)C(C)SCC(=O)Nc2cc(C(F)(F)F)ccc2N2CCCCC2)no1 (stereo not drawn) | 74 | - | - | - | -
CC(C)NC(=O)Nc1ccc2c(c1)CC(=O)N([C@H](C)CO)C[C@H](C)[C@@H](CN(C)C)O2 | - | - | . | . | -
O=c1cc(-c2ccccc2F)oc2ccccc12 | - | . | . | 47 | .
C[C@@H]1CN([C@H](C)CO)C(=O)CCCn2nncc2CO[C@@H]1CN(C)Cc1cccc(C(=O)O)c1 | . | - | . | . | -
C[C@@H]1CN([C@H](C)CO)C(=O)c2cc(NS(=O)(=O)c3cccs3)ccc2O[C@H]1CN(C)S(=O)(=O)c1cccs1 | - | - | . | . | -
COc1ccc(S(=O)(=O)Nc2ccc3c(c2)C(=O)N([C@@H](C)CO)C[C@@H](C)[C@H](CN(C)C(=O)NC2CCCCC2)OCCCC[C@@H](C)O3)cc1 | - | - | . | . | -
Cc1ccc(S(=O)(=O)N2CCCCC2)cc1C(=O)NCCC1=CCCCC1 | 72.5 | - | - | - | -
C[C@@H]1CN([C@@H](C)CO)C(=O)c2cccc(NC(=O)c3ccncc3)c2O[C@H]1CN(C)Cc1ccc(C(=O)O)cc1 | . | - | . | . | -
CC(C)(C)c1ccc(C(=O)NCc2ccccc2)cc1 | - | - | 88.4 | - | -
CC(=NNC(=S)N(Cc1ccccn1)Cc1ccccn1)c1cnccn1 | - | - | - | - | 8.2
COc1ccc(-c2ccc3n(c2=O)C[C@H]2[C@H](CO)[C@@H](C(=O)NCC4CC4)[C@@H]3N2S(C)(=O)=O)cc1 | . | - | . | . | -
CC(=O)c1c(C)[nH]c(C(=O)OCc2nnc(-c3ccc([N+](=O)[O-])cc3)o2)c1C | . | - | - | - | 9.2
CN(C)C(=O)C[C@H]1C=C[C@@H](NC(=O)NC2CCCCC2)[C@@H](CO)O1 | - | - | . | . | -
Cc1nc(N)sc1C(=O)Nc1ccccc1 | . | - | . | - | .
COc1ccc(CC(N)c2csc(NC(=O)Nc3cccc(C(F)(F)F)c3)n2)cc1 (stereo not drawn) | ? | - | . | - | -
Cc1cccc(N=C2NC(=O)/C(=C\c3cccs3)S2)c1 | - | . | - | . | .
SMILES | HIV Env fusion | INS-1E GSIS act | MITF TRPM1 HTS | Wnt bcat act | F508del corr
Cc1csc2nc(CSc3nc4ccccc4o3)c(Br)n12 | . | . | 91 | . | .
CC(=O)N(C)C[C@@H]1Oc2ncc(C#C[C@@H](C)O)cc2C(=O)N([C@H](C)CO)C[C@H]1C | - | - | . | . | -
C[C@H]1CN([C@@H](C)CO)C(=O)c2cccc(NC(=O)c3ccncc3)c2O[C@@H]1CN(C)S(=O)(=O)c1cn(C)cn1 | . | - | . | . | -
Cn1nc(C(=O)Nc2cccc(S(=O)(=O)N3CCCC3)c2)c2ccccc2c1=O | . | - | - | - | -
CCCNC(=O)N1CC2(CN(C(=O)c3cccc(F)c3)C2)c2c([nH]c3cc(OC)ccc23)[C@@H]1CO | . | - | . | . | -
C[C@H]1CN([C@@H](C)CO)S(=O)(=O)c2ccc(C3=CCCC3)cc2O[C@H]1CN(C)Cc1ccccc1 | 56.7[16.7 µM] | - | . | . | -
CCOC(=O)C(=O)Nc1ccc2c(c1)OCO2 | - | . | . | - | .
Cc1ccc2c(c1)c1c3n2CCN(CCC#N)C3CCC1 (stereo not drawn) | 71.7 | - | . | - | -
